Screening data deposited in PubChem by Emory University Molecular Libraries Screening Center.
This is one part of a sample in which hits are shown more often than they occur.
14-3-3 PPI: 14-3-3 gamma protein interaction modulation; P61981; FP, 14-3-3gamma / TMR-pS259-Raf peptide binding; inhibition, % at 40 µM; hit rate 0.19% among 160,000; in the data active = inhibition above about 30%
Target sequence (P61981 whole entry, looked up): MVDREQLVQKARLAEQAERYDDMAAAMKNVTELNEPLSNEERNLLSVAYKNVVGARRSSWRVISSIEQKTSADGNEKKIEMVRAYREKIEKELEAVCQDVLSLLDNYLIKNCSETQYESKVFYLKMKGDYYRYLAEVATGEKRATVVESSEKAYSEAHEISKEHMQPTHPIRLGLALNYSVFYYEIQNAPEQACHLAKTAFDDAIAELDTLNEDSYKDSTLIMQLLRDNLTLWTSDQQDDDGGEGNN
Numbers stand for hits; . = inactive; + = active, no number.

SMILES | 14-3-3 PPI
CCc1ccccc1N(CC)C(=O)c1cc2cc3ccc(OC)cc3nc2o1 | 177
O=C(O)c1ccc2c(c1)C1C=CCC1C(c1ccccn1)N2 (stereo not drawn) | 62
CCOC(=O)N1CCC(NC(=O)CSCc2nc(-c3ccc(OC)c(OC)c3)oc2C)CC1 | 60.7
COc1ccccc1NC(=O)c1cc2ccccc2c(C=Nc2ccc(Cl)cc2)c1O | .
CC(C)NC(=O)N1CCOCCOCCN(C(=O)NC(C)C)CCOCCOCC1 | .
O=C(O)CCCNc1cc(N2CCC3(CC2)OCCO3)c2noc3c2c1C(=O)c1ccccc1-3 | .
CC(C)N=c1cc2n(-c3ccc(Cl)cc3)c3ccccc3nc-2cc1Nc1ccc(Cl)cc1 | 97
CCOc1ccc2[nH]c(=O)c(CN(C(=O)N3CCOCC3)C3CC3)cc2c1 | .
COc1ccc(C=Nc2ccccc2)cc1 | .
CN(C(=O)CCCNC(=O)Cn1cnc2sc3c(c2c1=O)CCCC3)C1CCCCC1 | .
CC(=O)Nc1ccc(N=Cc2c(O)c(C(=O)Nc3ccccc3)cc3ccccc23)cc1 | 174
O=C(Nc1cccc([N+](=O)[O-])c1)c1ccc(Cl)c(S(=O)(=O)N2CCCCCC2)c1 | .
OCCN1CCN(CC#CCn2c3ccccc3c3ccccc32)CC1 | .
CCCc1ccc(O)c(N=Cc2cc(Br)cc(OCC)c2O)c1 | .
CCOC(=O)CNC(=O)c1nc2ncccn2n1 | .
O=C(O)c1cc(-c2ccco2)[nH]n1 | .
O=c1nc2sc3[nH]c(=O)sc3cc-2s1 | 150
CCc1cccc(NC(=O)c2cc3cc4ccc(OC)cc4nc3o2)c1 | .
COc1cccc(Oc2coc3c(CN4CCOCC4)c(O)ccc3c2=O)c1 | .
O=C(CC1SC(=Nc2ccccc2)N(c2ccccc2)C1=O)Nc1ccc([N+](=O)[O-])cc1 (stereo not drawn) | .
Cn1c(=O)c(=O)n(C)c2cc(S(=O)(=O)NC3CCCCCC3)ccc21 | .
CCc1ccc(-n2c(=O)c3ccccc3n(Cc3ccccc3F)c2=O)cc1 | .
O=C(Cn1c(=O)n(Cc2ccc3c(c2)OCO3)c(=O)c2ccccc21)NCCc1ccccc1 | .
Cc1cc(O)c(C=Nc2ccc(C(=O)O)cc2)c(C)c1Cl | .
CCOC(=O)C1CCCN(C(=O)C2CCN(S(=O)(=O)N3CCC(C)CC3)CC2)C1 (stereo not drawn) | .
SMILES | 14-3-3 PPI
CCOc1ccc(NC(=O)c2cc(-c3cccs3)nc3ccccc23)cc1 | .
COc1ccc(-c2nc(CSCC(=O)NCC3CCCO3)c(C)o2)cc1OC (stereo not drawn) | .
COc1ccc(C=Nc2ccco2)cc1 | 31.9
O=C(NCc1cccnc1)c1cc(S(=O)(=O)N2CCOCC2)ccc1F | .
CC(C)Cn1c(C=Cc2ccc(Cl)cc2)nc2ccccc21 | .
CC(N)C(=O)N1CCOCCOCCN(C(=O)C(C)N)CCOCCOCC1 (stereo not drawn) | +
COc1cccc(-c2nn(C)c3sc(C(=O)NCCC(C)C)cc23)c1 | .
O=C(Nc1cccc(C(F)(F)F)c1)c1ccc(Br)c([N+](=O)[O-])c1 | 73.4
CCN(CC)C(=O)c1ccc2c(c1NCCO)C(=O)c1ccccc1C2=O | .
Cc1c(C(=O)NCc2ccccc2)oc2ccc(S(=O)(=O)N3CCC(C)CC3)cc12 | .
CCOc1ccc(N(CC)C(=O)c2cc3cc4ccc(OC)cc4nc3o2)cc1 | .
c1csc(-c2nnc(Oc3ccc4c(c3)OCO4)c3ccccc23)c1 | .
Cc1cc(-c2ccccc2C(=O)O)on1 | .
Cc1sc2nc3c(C(=O)N4CCOCC4)cccn3c(=O)c2c1C | .
CCOC(=O)C1Nc2ccc(C(=O)O)cc2C2C=CCC12 (stereo not drawn) | .
COc1ccc(N=Cc2cc(Br)ccc2O)c(OC)c1 | .
CC(=O)Nc1ccc(N=Cc2c(OC(=O)c3cccc4ccccc34)ccc3ccccc23)cc1 | .
CN(c1ccc(C(=O)NCc2ccccc2)cc1)S(=O)(=O)c1ccccc1 | .
CCC(C)NC(=O)CNC(=O)Cn1cnc2sc(C)c(C)c2c1=O (stereo not drawn) | .
CCOC(=O)Cc1ccc(NCc2cccs2)cc1 | .
CC1=NN(C(=O)c2ccc(F)cc2)C(O)(C(F)(F)F)C1 (stereo not drawn) | .
O=C(NCc1cccnc1)c1cc2nc(-c3cccs3)cc(C(F)(F)Cl)n2n1 | 39
Cc1c(C(=O)NCc2ccccn2)oc2ccc(S(=O)(=O)N3CC(C)CC(C)C3)cc12 (stereo not drawn) | .
Cc1cc([N+](=O)[O-])nn1C(=O)c1ccccc1F | .
COc1ccc(OC)c(C=Cc2ccc3cccc(O)c3n2)c1 | .
SMILES | 14-3-3 PPI
Cc1ccccc1CNC(=O)c1ccc(N(C)S(=O)(=O)c2ccccc2)cc1 | .
O=C(Nc1ccccc1O)c1cccc(S(=O)(=O)N2CCCC2)c1 | .
COc1cc2ccccc2cc1C(=O)Nc1ccccc1Oc1ccccc1 | .
COc1ccc(NC2=CC(c3cccc4ccccc34)N(c3ccc(OC)cc3)C2=O)cc1 (stereo not drawn) | .
CCCCOc1ccccc1C1C(C(=O)OC2CCCCC2)=C(C)NC2=C1C(=O)CCC2 (stereo not drawn) | .
CCc1ccc(C2NN(C(=O)c3cccc(Br)c3)C3C(=O)N(c4ccccc4OC)C(=O)C23)cc1 (stereo not drawn) | .
COc1cc(C=Nc2ccc(O)cc2)ccc1OC(=O)CC1SC(=O)NC1=O (stereo not drawn) | 103
COCCNc1ncnc2ccc(Br)cc12 | .
C=CCN1C(=O)c2ccccc2Sc2ccc(C(=O)NCc3ccc(OC)cc3)cc21 | .
O=C(CCNC(=O)Cn1ccc2ccccc2c1=O)NCc1ccc(F)cc1 | .
Cc1cc(NC(=O)Cn2c(=O)n(Cc3ccco3)c(=O)c3ccccc32)n[nH]1 | .
CCOc1ccccc1-n1c(SCC(N)=O)nnc1-c1cccnc1 | .
Cn1c(=O)c(NC2CCCCC2)c2c3c(cccc31)C(=O)c1ccccc1-2 | 32
CCOC(=O)c1c(NC(=O)CSc2nc3c(cnn3-c3ccc(F)cc3)c(=O)[nH]2)sc2c1CCCCC2 | .
CC1=C(C(=O)OCCOc2ccccc2)C(c2cccc([N+](=O)[O-])c2)NC(=O)N1C (stereo not drawn) | .
CC(C)c1ccc(C2Nc3ccccc3C(=O)N2c2ccc(F)cc2)cc1 (stereo not drawn) | .
O=C(Nc1cc(Cl)ccc1O)C1CC(=O)N(c2ccccc2)C1 (stereo not drawn) | .
COc1cc(C=Nc2ccc(NC(C)=O)cc2)cc(OC)c1OC | .
O=C(NCc1cccs1)c1cc2nc(-c3cccs3)cc(C(F)(F)Cl)n2n1 | .
C#CCn1c2ccccc2c2ccccc21 | 57.8
CCn1c(CSc2nnc3ccccn23)nc2cc(C(=O)O)ccc21 | 139
O=C(c1cccnc1Cl)N1CCN(CC=Cc2ccccc2)CC1 | .
O=C(c1cc2ccccc2o1)N1CCN=C1SCc1ccc(Br)cc1 | .
CCCc1ccc(O)c(N=Cc2cc(Br)cc(OC)c2O)c1 | 85.4
O=S(=O)(c1cccc(-c2nnc(-c3ccc(Br)cc3)o2)c1)N1CCOCC1 | .
SMILES | 14-3-3 PPI
CCOC(=O)C1C(=O)C=C(c2ccc(OC)c(OC)c2)CC1c1ccco1 (stereo not drawn) | .
O=C(O)C1Sc2[nH]c(=O)sc2C2c3ccccc3OC(=O)C12 (stereo not drawn) | .
O=C(CN(Cc1ccccc1)S(=O)(=O)c1ccccc1)NCc1ccncc1 | 33
Cc1nn(C(C)(C)C)c(OC(=O)CC(C)C)c1Sc1ccccc1[N+](=O)[O-] | .
Cn1c(=O)c(N2CCOCC2)c2c3c(cccc31)C(=O)c1ccccc1-2 | 50
CC(=O)c1c(C)[nH]c(C(=O)Nc2cc(C)ccc2C)c1C | .
CC(=O)Oc1c(C)cc(O)c2ccccc12 | .
Cc1cc([N+](=O)[O-])ccc1-c1ccc(C=Cc2ccc3cccc(O)c3n2)o1 | 144
O=c1c2sccc2nc(SCc2ccccc2)n1Cc1ccc2c(c1)OCO2 | .
